IL-1B inflam inh – inhibitors of inflammasome signaling (IL-1 beta secretion); 4.7% of 360,000 active; THP-1 LPS/ATP IL-1B secretion, AlphaLISA, 16 h; active compounds read low; activity change, % at 57.5 µM; in the data active = activity change below about -50%; inconclusive = mostly about -30% to -49%; also: % is scaled to controls: 0 for no effect and ±100 for the full control effect
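THP-1 cells pretreated 1 hr with compounds (up to 57.5 uM final), then stimulated with LPS (250 ng/mL final) plus ATP (1.25 mM final); secreted IL-1B measured by AlphaLISA after 16 hr, decreased signal indicating inhibition.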
DT40 TDP1 CPT – DT40-hTDP1 cell growth loss with CPT. chicken DT40 Tdp1-/-;hTDP1 cells + 20 nM CPT, ATP luminescence, 48 h. Potency, µM (top dose mostly 46.2 µM), without a hit: at the top dose activity change, negative = growth inhibition, most hits filed as inhibitors. AID 686979. 12% of 420,000 active; also: potency is read from the fitted curve at half-maximal effect; % is scaled to controls: 0 for no effect and ±100 for the full control effect; nearly all actives have a fitted effect of over 55% in size
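Chicken DT40 Tdp1-/- cells stably complemented with human TDP1 were seeded at 400 cells/well in medium containing 20 nM camptothecin, exposed to pin-transferred compounds, and grown at 37 °C for at least 48 hr. Viability was read as ATP luminescence.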
D3 ag – activates the human D3 dopamine receptor. P35462. D3R DiscoveRx beta-arrestin cells, luminescence, 90 min. max activation, %. 0.58% of 410,000 active; in the data active = max activation above about 30%; also: 0% is about no effect
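Agonist mode: compounds and dopamine controls were applied to plated cells for 90 min at 37 degrees C after an overnight attachment at 1500 cells/well. Luminescent read-out followed 30 - 60 minutes at room temperature with DiscoveRx detection reagent.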
DT40 TDP1 no CPT – qHTS for Inhibitors of human tyrosyl-DNA phosphodiesterase 1 (TDP1): qHTS in cells in absence of CPT | Potency, µM (highest dose often 46.2 µM), for the others: at the highest dose activity change, negative = growth inhibition, usual class: inhibitors | DT40 Tdp1-/- hTDP1 cells, no CPT, ATP luminescence, 48 h | 15% of 420,000 active; also: potency is read from the fitted curve at half-maximal effect; % is scaled to controls: 0 for no effect and ±100 for the full control effect; nearly all actives have a fitted effect of over 55% in size
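Chicken DT40 Tdp1-/- cells complemented with human TDP1, screened without camptothecin (DMSO vehicle only), 400 cells/well. Compounds pin-transferred, cells incubated at 37 °C for at least 48 hr. Growth read as ATP-dependent luminescence (CellTiter-Glo, 30 min at RT).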
ClpP mod – qHTS Assay for Activators of ClpP | purified B. subtilis ClpP, FRET peptide cleavage, 20 min | Potency, µM (doses to about 57.5 µM), inactives show top-dose activity change, negative = active | 1.9% of 340,000 active | AID 651965, 2013; active = well fitted falling curve with a large enough effect; inconclusive = small, poorly fitted or top-dose-only effect; inactive = no such curve, though single readings can be large or run the other way; also: potency is read from the fitted curve at half-maximal effect; the source files actives as falling curves though it sought activators and does not explain the sign; nearly all actives have a fitted effect of over 65% in size
Target sequence (P80244 whole entry, looked up): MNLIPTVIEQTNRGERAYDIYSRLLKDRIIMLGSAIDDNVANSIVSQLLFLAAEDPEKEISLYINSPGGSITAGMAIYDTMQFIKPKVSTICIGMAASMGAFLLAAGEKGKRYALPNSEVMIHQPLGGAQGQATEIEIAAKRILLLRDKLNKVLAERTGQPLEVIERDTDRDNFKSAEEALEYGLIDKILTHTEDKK
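ClpP 10 microg/mL final, pH 8 Tris/KCl buffer with BSA, glycerol, Tween-20; compound pinned in; FRET-FV substrate; RT 20 min; Ex320/Em430; ΔFRET vs ADEP 5.8 microM, DMSO, no enzyme.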
D3 antag – D3 dopamine receptor (human) antagonism; max response, negative = inhibition, %; D3R cells, DiscoveRx beta-arrestin luminescence, antagonist mode; active compounds read low; P35462; 2.5% of 360,000 active; AID 652054; in the data active = max response below about -50%; inconclusive = no clear call, values can overlap the other calls; also: % is scaled to controls: 0 for no effect and ±100 for the full control effect
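Cells expressing the human receptor were seeded at 1500 cells/well, incubated overnight at 37 degrees C in 5% CO2, then exposed to library compounds with dopamine controls for 90 minutes at 37 degrees C before luminescent detection.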
* = called active by the depositor. Compounds with a hit are over-represented: about 21% of the library has one in this group of screens. Unless noted, calls follow the shape of the dose curve; as a rule, active = well fitted inhibition curve with a large enough effect; inconclusive = small, poorly fitted or top-dose-only effect; inactive = flat fitted curve, though single readings scatter.

Screening COc1ccc(CC(N)c2csc(NC(=O)C(c3ccccc3)c3ccccc3)n2)cc1 (stereo not drawn) returned IL-1B inflam inh -52*, DT40 TDP1 CPT 18µM*, D3 ag -3, DT40 TDP1 no CPT 6.5µM*, ClpP mod -4% and D3 antag -2.
`CCOC(=O)c1cnc2ccc(OC)cc2c1NCCc1ccc(OC)c(OC)c1` gave IL-1B inflam inh -90*, DT40 TDP1 CPT 6.5µM*, D3 ag 6, DT40 TDP1 no CPT 7.3µM*, ClpP mod -13% and D3 antag 23.
Screening Cc1cccc(NC(=O)CSC2=Nc3ccccc3C3=NC(CCC(=O)NCc4ccc(F)cc4)C(=O)N23)c1 (stereo not drawn) returned DT40 TDP1 CPT -29%, D3 ag 2, DT40 TDP1 no CPT inconclusive and ClpP mod -8%.
For COc1ccc2c(c1)OC[C@H]1[C@H]2N2C(=O)c3cc(F)ccc3NC(=O)[C@@]2(C)[C@H]1c1ccccc1 the results were IL-1B inflam inh -62*, DT40 TDP1 CPT inconclusive, D3 ag 2, DT40 TDP1 no CPT 18µM*, ClpP mod -8% and D3 antag inconclusive.
CCN(C(=O)Cn1nc(C)n2c(cc3cc(C)ccc32)c1=O)c1ccccc1 was read as IL-1B inflam inh -51*, DT40 TDP1 CPT inconclusive, D3 ag 2, DT40 TDP1 no CPT inconclusive, ClpP mod 4% and D3 antag -1.
For S=c1[nH]nc(Cc2cccc3ccccc23)o1 the results were IL-1B inflam inh 25, DT40 TDP1 CPT -4%, D3 ag -3, DT40 TDP1 no CPT -4%, ClpP mod 28µM* and D3 antag -11.
For Cc1c(CC(=O)NCCCO)c(=O)oc2cc3c(cc12)CCC(C)(C)O3 the results were IL-1B inflam inh -9, DT40 TDP1 CPT -13%, D3 ag 1, DT40 TDP1 no CPT -29%, ClpP mod 4% and D3 antag 11.
`NC(=S)NN=C1CCCCCCCC1` gave IL-1B inflam inh -4, DT40 TDP1 CPT 2.3µM*, D3 ag -11, DT40 TDP1 no CPT inconclusive, ClpP mod -2% and D3 antag -9.
For CNc1nc(SCC(=O)Nc2ccccc2)nc(N2CCOCC2)n1 the results were IL-1B inflam inh -6, DT40 TDP1 CPT -10%, D3 ag 0, DT40 TDP1 no CPT -27%, ClpP mod -1% and D3 antag 2.
`C=C(C)c1cccc(C(C)(C)NC(=O)N(Cc2ccccc2)Cc2ccco2)c1` gave IL-1B inflam inh -19, DT40 TDP1 CPT 16µM*, D3 ag 3, DT40 TDP1 no CPT 21µM*, ClpP mod 1% and D3 antag 16.
`COc1cccc(CN2C(=O)c3ccccc3Sc3ccc(C(=O)NCc4ccccc4)cc32)c1` gave DT40 TDP1 CPT -21%, D3 ag -9, DT40 TDP1 no CPT -19% and ClpP mod -2%.
`CCn1c(=O)c(-c2ccccc2)c(O)c2ccccc21` gave IL-1B inflam inh 11, DT40 TDP1 CPT 14%, D3 ag -2, DT40 TDP1 no CPT 0%, ClpP mod -17% and D3 antag -22.
`Cc1ccc(CCN2C(=O)c3ccccc3C2C(=O)NCc2cccnc2)cc1` (stereo not drawn) gave IL-1B inflam inh -8, DT40 TDP1 CPT 1%, D3 ag 1, DT40 TDP1 no CPT -4% and D3 antag -1.
For O=C(NCC(=O)N1CCOCC1)c1ccc(Cl)cc1 the results were IL-1B inflam inh 6, DT40 TDP1 CPT -2%, D3 ag -6, DT40 TDP1 no CPT 3%, ClpP mod -1% and D3 antag 3.

Source: PubChem BioAssay
